Screens deposited in PubChem BioAssay by National Center for Advancing Translational Sciences (NCATS).
Compounds with a hit are over-represented: about 19% of the library has one in this group of screens.
HT1080NT lethal – kills 2HG-producing HT-1080-NT fibrosarcoma cells. HT-1080-NT fibrosarcoma viability, CellTiter-Glo ATP luminescence, 48 h. Potency, µM (series often up to 46.1 µM), usual class: cytotoxic. actives 1.6% (n = 360,000). AID 686970;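 note: NT is the 2HG producing partner of a matched IDH1 knockdown line; nearly all actives have a fitted effect of over 55% in size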
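Viability of the 2HG-overproducing fibrosarcoma line after 48 hours of compound exposure at 37 degrees C was determined by luminescence with CellTiter-Glo, and concentration-effect curves were then fitted and categorized.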
TDP1 cell CPT – DT40-hTDP1 cell growth loss with CPT. chicken DT40 Tdp1-/-;hTDP1 cells + 20 nM CPT, ATP luminescence, 48 h. Potency, µM (top dose mostly 46.2 µM), usual class: inhibitors. actives 12% (n = 420,000); note: nearly all actives have a fitted effect of over 55% in size
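Chicken DT40 Tdp1-/- cells complemented with human TDP1, 400 cells/well, exposed to compounds plus 20 nM camptothecin for at least 48 h at 37 C; viability read as ATP content by CellTiter-Glo luminescence.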
DT40 TDP1 no CPT – qHTS for Inhibitors of human tyrosyl-DNA phosphodiesterase 1 (TDP1): qHTS in cells in absence of CPT; DT40 Tdp1-/- hTDP1 cells, no CPT, ATP luminescence, 48 h; Potency, µM (highest dose often 46.2 µM), most hits filed as inhibitors; actives 15% (n = 420,000); AID 686978, 2013; note: nearly all actives have a fitted effect of over 55% in size
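Cells were dispensed at 400 per well, compounds added by pin tool, plates incubated ≥48 hr at 37 °C, then CellTiter-Glo added for 30 min at room temperature before luminescence reading. Line: DT40 Tdp1-/- complemented with hTDP1; camptothecin omitted.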
KB-3-1 cytotox – KB-3-1 parental cell cytotoxicity; actives 1.4% (n = 400,000); KB-3-1 viability, CellTiter-Glo ATP luminescence, 72 h; AID 1347075; Potency, µM (top dose mostly 46.1 µM), actives largely listed as cytotoxic; note: nearly all actives have a fitted effect of over 60% in size
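Parental KB-3-1 adenocarcinoma cells in phenol-red-free DMEM with 10% FBS were pin-treated with compounds at several concentrations, incubated 72 h at 37 °C, and viability read by CellTiter-Glo luminescence; concentration-effect curves were fitted after normalization.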
KB-V1 cytotox – kills drug-selected multidrug resistant KB-V1 cells | KB-V1 MDR cells viability, CellTiter-Glo, 72 h | Potency, µM (doses to about 46.1 µM), usual class: cytotoxic | actives 3.4% (n = 400,000) | AID 1347076; note: nearly all actives have a fitted effect of over 60% in size
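Cells of the MDR subline KB-V1 are plated, dosed with compound at multiple concentrations, and incubated 72 h at 37 degrees C; CellTiter-Glo is then added and luminescence read after 10 min.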
HT1080 IDH1KD tx – HT-1080 IDH1 knockdown cell toxicity (counter line); AID 686971; HT-1080 IDH1 knockdown viability, ATP luminescence, 48 h; Potency, µM (doses to about 46.1 µM), usual class: cytotoxic; actives 2% (n = 360,000)
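Knockdown cells (IDH1KD HT-1080) received compounds 2 h after plating at 750 cells/well and were kept 48 h at 37 °C in 5% FBS RPMI. A CellTiter-Glo luminescence read gave % activity for curve fitting.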
A number is an active result; - = inactive; ? = inconclusive; . = not tested or not shown; [ ] = dose if it differs, or a comment. Calls come from the whole dose curve; as a rule, active = well fitted curve in the direction sought with a large enough effect; inconclusive = small, poorly fitted or top-dose-only effect, or another doubt; inactive = no such curve, though single readings can be large; an effect the other way counts as inactive or inconclusive.

SMILES | HT1080NT lethal | TDP1 cell CPT | DT40 TDP1 no CPT | KB-3-1 cytotox | KB-V1 cytotox | HT1080 IDH1KD tx
O=C(CSc1nc2ccccc2nc1N1CCOCC1)N1CCN(c2ccccc2)CC1 | - | 21µM | 12µM | ? | - | -
O=C(CC1SC(N2CCCCC2)=NC1=O)Nc1cccc(C(=O)NCc2ccc(F)cc2)c1 (stereo unspecified) | - | - | ? | - | ? | -
COC(=O)c1sc2ncccc2c1OCc1ccc(Cl)cc1 | ? | - | - | - | - | -
COc1cc(NC(=O)c2cn(C3CCCC3)c(=O)c3c2c2ccccc2n3C)cc(OC)c1OC | . | ? | 18µM | - | ? | .
N#Cc1c(N)n(CCNC(=O)c2ccccc2)c2nc3ccccc3nc12 | - | - | - | ? | - | -
CCCN(CCC)c1nn2c(=O)c(C(=O)NCc3cccc(OC)c3)cnc2s1 | . | ? | 16.4µM | . | . | .
CCOC(=O)c1c(CC(C)C)csc1NC=O | - | - | - | 16.4µM | 4.61µM | -
COc1ccc(O)c(C2=Nc3ccccc3N=C(c3ccccc3)C2)c1 | - | 23µM | 18µM | - | ? | -
COc1ccccc1C1OC2=C(Nc3ccc([N+](=O)[O-])cc3N2)C1=O (stereo unspecified) | - | 13µM | 13µM | - | - | -
CC(=O)Nc1cc(-c2ccccc2N(C)C)cn2c(-c3ccccc3)cnc12 | ? | 16µM | 23µM | - | ? | ?
CC(=O)c1ccc(S(=O)(=O)N2CCN(CC(=O)Nc3ccccc3C(=O)NC3CC3)CC2)cc1 | - | ? | ? | ? | - | -
Cc1nc2cc(-c3ccc(Cl)cc3)nn2c(C)c1CCC(=O)NCc1ccco1 | - | ? | ? | ? | - | -
COc1ccc(NC(=O)COc2ccc(N(C)S(=O)(=O)c3ccc(Cl)cc3)cc2)cc1OC | - | 7.3µM | 4.6µM | 21µM | 0.92µM | -
Cc1csc(SCC(=O)Nc2cccc(C)c2C)n1 | - | - | - | - | 16.4µM | -
Cc1cccc(NC(=O)C2CCN(S(=O)(=O)c3ccc4c(c3)CCCN4C(=O)C3CCC3)CC2)c1 | . | ? | ? | - | - | .
O=C1NC(=S)S/C1=C/c1ccc(OC(=O)c2ccco2)cc1 | - | ? | - | - | - | -
Cn1ccc2c(-c3ccc(C(F)(F)F)cc3)cc3c(c21)C1CCC3O1 (stereo unspecified) | ? | 23.1µM | 16.4µM | - | - | ?
Cc1cc(CNC(=O)c2cnn(-c3nccc(-c4cc(C)sc4C)n3)c2C2CC2)on1 | . | 16.4µM | ? | . | . | .
CCn1nc(C)c(/C=N/NC(=O)c2ccc3c(c2)c(C)c(C)n3Cc2ccccc2)c1C | - | 10µM | 10µM | ? | - | -
COC(=O)c1ccc(CNC(=O)[C@@H]2CCCN2S(=O)(=O)c2ccccc2F)cc1 | - | - | - | - | - | -
Clc1ccccc1-c1nc(NCc2cccnc2)c2ccccc2n1 | . | - | - | . | . | .
NC(=O)c1ccccc1NC(=O)/C=C/c1ccccc1 | - | ? | 21µM | - | ? | -
CCCCOC(=O)c1ccc(NC(=O)/C(C#N)=C/c2ccc(C)o2)cc1 | . | - | - | - | - | .
O=C(NCCN1CCN(c2ccccc2F)CC1)c1cccn2c(=O)c3ccccc3nc12 | - | ? | 16µM | - | ? | -
CC(c1ccon1)N(C)C(=O)c1cnn(-c2ncc3c(n2)-c2ccccc2CC3)c1C1CC1 (stereo unspecified) | . | -[9.04 µM] | 16.4µM | . | . | .
SMILES | HT1080NT lethal | TDP1 cell CPT | DT40 TDP1 no CPT | KB-3-1 cytotox | KB-V1 cytotox | HT1080 IDH1KD tx
Cc1ccc2[nH]c3c(c2c1)CN(C(=O)CN1CCN(c2cccc(C)c2C)CC1)CC3 | ? | 23.1µM | 20.6µM | ? | 20.6µM | 18.4µM
Cc1cc(C)cc(OC(=O)C23CCC(C)(C(=O)O2)C3(C)C)c1 (stereo unspecified) | - | - | - | - | - | -
COc1cccc(NC(=O)c2oc3ccc(S(=O)(=O)N4CCC5(CC4)OCCO5)cc3c2C)c1 | . | 5.8µM | 5.2µM | . | . | .
CCCN(CCC)S(=O)(=O)c1ccc(NC(=O)c2cc(C(=O)OC)cc([N+](=O)[O-])c2)cc1 | - | 23µM | 26µM | - | 10µM | -
CO[C@H]1O[C@@H]2O[C@@]3(C)CC[C@H]4[C@H](C)CC[C@@H]([C@H]1C)[C@@]24OO3 | . | 2.7µM | 1.5µM | . | . | .
CS(=O)(=O)Nc1ccc(C(=O)Nc2ccccc2-c2ccccc2)cc1 | - | - | - | - | - | -
Cc1cccc(OCCCc2c(C)n[nH]c2C)c1 | - | - | - | ? | 18.4µM | -
CCCCn1c(SCC(=O)NC(=O)Cc2ccccc2)nc2ccccc2c1=O | - | - | - | - | - | -
Cc1ccc(CSc2nnc(-c3cccc(S(=O)(=O)N4CCOCC4)c3)n2C2CCCC2)cc1 | - | 15µM | 12µM | ? | ? | ?
COc1ccc(N(C(=O)c2cccc(C)c2)S(=O)(=O)c2ccc(C)cc2)cc1 | . | 18.4µM | ? | ? | - | .
Cc1ccc2c(c1)c(=O)c(Br)c(C)n2Cc1ccccc1 | - | ? | ? | ? | 18µM | -
Cc1ccc(NC(=C(C#N)C#N)c2ccccc2)cc1 | - | ? | 12µM | - | - | -
CC(C)(C)c1ccc(C(=O)NCc2cccnc2)cc1 | - | - | ? | - | - | -
COc1cc(OC)cc(C(=O)N2CCN(Cc3ccccc3C(F)(F)F)CC2)c1 | - | ? | ? | - | 14.6µM | -
O=C(CCc1nc2ccccc2c(=O)[nH]1)Nc1ccc(F)c([N+](=O)[O-])c1 | - | ? | ? | ? | - | -
O=C(c1ccc2c(c1)N(Cc1ccc(Cl)cc1)C(=O)c1ccccc1S2(=O)=O)N1CCC(Cc2ccccc2)CC1 | . | 10.3µM | 18.4µM | - | - | .
CCc1cc2cc(C)ccc2nc1SCC(=O)NC1CCCC1 | - | ? | ? | - | ? | -
COc1ccc(OCCSc2ncn[nH]2)cc1 | - | - | - | - | - | -
Cc1cc(S(=O)(=O)N2CCCCC2CCNC(=O)C(=O)NCC2CCCO2)ccc1F (stereo unspecified) | - | - | ? | - | 2.59µM | -
CCOc1cc(/C=C2/SC(=S)N(Cc3ccccc3)C2=O)ccc1O | - | ? | ? | - | - | -
